{"source": "PubChem BioAssay AID1159580", "about": "(chemical genetic matrix, 2015)", "test": "chemical genetic growth profiling, strain panel (AID 1159580);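 note: tested at 20 µM; growth read once vehicle control cultures reached saturation at 30 °C; 1 = growth at the plate median or of vehicle wells; lower values mean less growth of the strain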", "details": "growth OD", "note": "The campaign covered roughly 5,500 compounds. About 2,000 (36%) were called active. Not shown: some 18% with an inconclusive outcome. The list shows a part of the results. Unmarked numbers belong to inactive results. Cut-off read from the data, not from the text of the source: active = normalized growth mostly below about 0.91 (no sharp cut-off); inconclusive = no clear call, values can overlap the other calls; inactive = mostly above about 0.92."}
{"smiles": "C[C@@H]1CC[C@H]2[C@@H](C)C(=O)O[C@@H]3O[C@@]4(C)CC[C@@H]1[C@]32OO4", "values": [{"measurement": "normalized growth", "setting": "S. cerevisiae deletion strains, locus YKL009W, strain mrt4, stronger effect = lower value", "value": 0.986}, {"measurement": "normalized growth", "setting": "S. cerevisiae deletion strains, locus YKL068W, stronger effect = lower value", "value": "0.914 (active)"}, {"measurement": "normalized growth", "setting": "S. cerevisiae deletion strains, locus YKL085W, strain MDH1 (second series), stronger effect = lower value", "value": "0.906 (active)"}, {"measurement": "normalized growth", "setting": "S. cerevisiae deletion strains, locus YKL085W, strain MDH1, stronger effect = lower value", "value": "0.906 (active)"}, {"measurement": "normalized growth", "setting": "S. cerevisiae deletion strains, locus YKL160W, strain elf1, stronger effect = lower value", "value": "0.874 (active)"}, {"measurement": "normalized growth", "setting": "S. cerevisiae deletion strains, locus YKL190W, strain CNB1, stronger effect = lower value", "value": "0.856 (active)"}, {"measurement": "normalized growth", "setting": "S. cerevisiae deletion strains, locus YKR001C, strain vps1, stronger effect = lower value", "value": "0.692 (active)"}, {"measurement": "normalized growth", "setting": "S. cerevisiae deletion strains, locus YKR026C, strain gcn3, stronger effect = lower value", "value": 0.953}, {"measurement": "normalized growth", "setting": "S. cerevisiae deletion strains, locus YKR091W, strain srl3, stronger effect = lower value", "value": 0.949}, {"measurement": "normalized growth", "setting": "S. cerevisiae deletion strains, locus YLL001W, strain dnm1, stronger effect = lower value", "value": "0.824 (active)"}, {"measurement": "normalized growth", "setting": "S. cerevisiae deletion strains, locus YLL026W, stronger effect = lower value", "value": "0.876 (active)"}, {"measurement": "normalized growth", "setting": "S. cerevisiae deletion strains, locus YLL041C, strain sdh2, stronger effect = lower value", "value": 0.946}, {"measurement": "normalized growth", "setting": "S. cerevisiae deletion strains, locus YLR027C, strain aat2, stronger effect = lower value", "value": "0.865 (active)"}, {"measurement": "normalized growth", "setting": "S. cerevisiae deletion strains, locus YLR039C, strain RIC1, stronger effect = lower value", "value": "0.353 (active)"}, {"measurement": "normalized growth", "setting": "S. cerevisiae deletion strains, locus YLR058C, strain SHM2, stronger effect = lower value", "value": "0.852 (active)"}, {"measurement": "normalized growth", "setting": "S. cerevisiae deletion strains, locus YLR102C, strain apc9, stronger effect = lower value", "value": 0.94}, {"measurement": "normalized growth", "setting": "S. cerevisiae deletion strains, locus YLR113W, strain HOG1, stronger effect = lower value", "value": "0.698 (active)"}, {"measurement": "normalized growth", "setting": "S. cerevisiae deletion strains, locus YLR221C, strain rsa3, stronger effect = lower value", "value": "0.812 (active)"}, {"measurement": "normalized growth", "setting": "S. cerevisiae deletion strains, locus YLR258W, strain gsy2, stronger effect = lower value", "value": 0.918}, {"measurement": "normalized growth", "setting": "S. cerevisiae deletion strains, locus YLR262C, strain YPT6 (second series), stronger effect = lower value", "value": "0.375 (active)"}, {"measurement": "normalized growth", "setting": "S. cerevisiae deletion strains, locus YLR262C, strain YPT6, stronger effect = lower value", "value": "0.364 (active)"}, {"measurement": "normalized growth", "setting": "S. cerevisiae deletion strains, locus YLR268W, strain sec22, stronger effect = lower value", "value": "0.822 (active)"}, {"measurement": "normalized growth", "setting": "S. cerevisiae deletion strains, locus YLR320W, strain mms22, stronger effect = lower value", "value": "0.674 (active)"}, {"measurement": "normalized growth", "setting": "S. cerevisiae deletion strains, locus YLR330W, strain CHS5, stronger effect = lower value", "value": "0.879 (active)"}, {"measurement": "normalized growth", "setting": "S. cerevisiae deletion strains, locus YLR342W, strain FKS1 (second series), stronger effect = lower value", "value": 0.82}, {"measurement": "normalized growth", "setting": "S. cerevisiae deletion strains, locus YLR342W, strain FKS1, stronger effect = lower value", "value": "0.885 (active)"}, {"measurement": "normalized growth", "setting": "S. cerevisiae deletion strains, locus YLR357W, strain rsc2, stronger effect = lower value", "value": 1.02}, {"measurement": "normalized growth", "setting": "S. cerevisiae deletion strains, locus YLR370C, strain arc18, stronger effect = lower value", "value": "0.897 (active)"}, {"measurement": "normalized growth", "setting": "S. cerevisiae deletion strains, locus YLR371W, strain rom2, stronger effect = lower value", "value": 0.929}, {"measurement": "normalized growth", "setting": "S. cerevisiae deletion strains, locus YLR384C, strain iki3, stronger effect = lower value", "value": 0.949}, {"measurement": "normalized growth", "setting": "S. cerevisiae deletion strains, locus YLR418C, strain cdc73, stronger effect = lower value", "value": "0.614 (active)"}, {"measurement": "normalized growth", "setting": "S. cerevisiae deletion strains, locus YML016C, strain PPZ1, stronger effect = lower value", "value": "0.915 (active)"}, {"measurement": "normalized growth", "setting": "S. cerevisiae deletion strains, locus YML032C, strain rad52, stronger effect = lower value", "value": "0.798 (active)"}, {"measurement": "normalized growth", "setting": "S. cerevisiae deletion strains, locus YML120C, strain ndi1, stronger effect = lower value", "value": "0.839 (active)"}, {"measurement": "normalized growth", "setting": "S. cerevisiae deletion strains, locus YML124C, strain tub3, stronger effect = lower value", "value": 0.936}, {"measurement": "normalized growth", "setting": "S. cerevisiae deletion strains, locus YMR058W, strain fet3, stronger effect = lower value", "value": "0.742 (active)"}, {"measurement": "normalized growth", "setting": "S. cerevisiae deletion strains, locus YMR078C, strain ctf18, stronger effect = lower value", "value": "0.882 (active)"}, {"measurement": "normalized growth", "setting": "S. cerevisiae deletion strains, locus YMR125W, strain sto1, stronger effect = lower value", "value": 0.925}, {"measurement": "normalized growth", "setting": "S. cerevisiae deletion strains, locus YMR129W, stronger effect = lower value", "value": "0.899 (active)"}, {"measurement": "normalized growth", "setting": "S. cerevisiae deletion strains, locus YMR205C, strain PFK2, stronger effect = lower value", "value": "0.779 (active)"}, {"measurement": "normalized growth", "setting": "S. cerevisiae deletion strains, locus YMR223W, strain ubp8, stronger effect = lower value", "value": "0.878 (active)"}, {"measurement": "normalized growth", "setting": "S. cerevisiae deletion strains, locus YMR231W, strain pep5, stronger effect = lower value", "value": "0.928 (active)"}, {"measurement": "normalized growth", "setting": "S. cerevisiae deletion strains, locus YMR263W, strain SAP30, stronger effect = lower value", "value": "0.81 (active)"}, {"measurement": "normalized growth", "setting": "S. cerevisiae deletion strains, locus YMR307W, strain GAS1, stronger effect = lower value", "value": 0.651}, {"measurement": "normalized growth", "setting": "S. cerevisiae deletion strains, locus YNL067W, strain RPL9B, stronger effect = lower value", "value": "0.86 (active)"}, {"measurement": "normalized growth", "setting": "S. cerevisiae deletion strains, locus YNL071W, strain lat1, stronger effect = lower value", "value": "0.705 (active)"}, {"measurement": "normalized growth", "setting": "S. cerevisiae deletion strains, locus YNL128W, strain TEP1, stronger effect = lower value", "value": "0.757 (active)"}, {"measurement": "normalized growth", "setting": "S. cerevisiae deletion strains, locus YNL153C, strain GIM3, stronger effect = lower value", "value": "0.811 (active)"}, {"measurement": "normalized growth", "setting": "S. cerevisiae deletion strains, locus YNL183C, strain NPR1, stronger effect = lower value", "value": "0.748 (active)"}, {"measurement": "normalized growth", "setting": "S. cerevisiae deletion strains, locus YNL209W, strain ssb2, stronger effect = lower value", "value": "0.867 (active)"}, {"measurement": "normalized growth", "setting": "S. cerevisiae deletion strains, locus YNL233W, strain BNI4, stronger effect = lower value", "value": "0.81 (active)"}, {"measurement": "normalized growth", "setting": "S. cerevisiae deletion strains, locus YNL248C, strain rpa49, stronger effect = lower value", "value": 0.902}, {"measurement": "normalized growth", "setting": "S. cerevisiae deletion strains, locus YNL250W, strain rad50, stronger effect = lower value", "value": "0.87 (active)"}, {"measurement": "normalized growth", "setting": "S. cerevisiae deletion strains, locus YNL271C, strain bni1, stronger effect = lower value", "value": "0.883 (active)"}, {"measurement": "normalized growth", "setting": "S. cerevisiae deletion strains, locus YNL298W, strain CLA4, stronger effect = lower value", "value": "0.861 (active)"}, {"measurement": "normalized growth", "setting": "S. cerevisiae deletion strains, locus YNL307C, strain MCK1, stronger effect = lower value", "value": "0.754 (active)"}, {"measurement": "normalized growth", "setting": "S. cerevisiae deletion strains, locus YNL322C, strain KRE1 (second series), stronger effect = lower value", "value": "0.904 (active)"}, {"measurement": "normalized growth", "setting": "S. cerevisiae deletion strains, locus YNL322C, strain KRE1, stronger effect = lower value", "value": "0.857 (active)"}, {"measurement": "normalized growth", "setting": "S. cerevisiae deletion strains, locus YNR049C, strain mso1, stronger effect = lower value", "value": 0.94}, {"measurement": "normalized growth", "setting": "S. cerevisiae deletion strains, locus YNR052C, strain pop2, stronger effect = lower value", "value": "0.842 (active)"}, {"measurement": "normalized growth", "setting": "S. cerevisiae deletion strains, locus YOL006C, strain TOP1, stronger effect = lower value", "value": 0.605}, {"measurement": "normalized growth", "setting": "S. cerevisiae deletion strains, locus YOL012C, strain htz1", "value": 0.461}, {"measurement": "normalized growth", "setting": "S. cerevisiae deletion strains, locus YOL147C, strain pex11, stronger effect = lower value", "value": "0.869 (active)"}, {"measurement": "normalized growth", "setting": "S. cerevisiae deletion strains, locus YOR001W, strain rrp6, stronger effect = lower value", "value": "0.855 (active)"}, {"measurement": "normalized growth", "setting": "S. cerevisiae deletion strains, locus YOR061W, strain CKA2, stronger effect = lower value", "value": 0.92}, {"measurement": "normalized growth", "setting": "S. cerevisiae deletion strains, locus YOR069W, strain VPS5, stronger effect = lower value", "value": "0.911 (active)"}, {"measurement": "normalized growth", "setting": "S. cerevisiae deletion strains, locus YOR070C, strain gyp1, stronger effect = lower value", "value": "0.814 (active)"}, {"measurement": "normalized growth", "setting": "S. cerevisiae deletion strains, locus YOR080W, strain dia2, stronger effect = lower value", "value": 0.926}, {"measurement": "normalized growth", "setting": "S. cerevisiae deletion strains, locus YOR083W, strain WHI5, stronger effect = lower value", "value": "0.822 (active)"}, {"measurement": "normalized growth", "setting": "S. cerevisiae deletion strains, locus YOR106W, strain vam3, stronger effect = lower value", "value": "0.784 (active)"}, {"measurement": "normalized growth", "setting": "S. cerevisiae deletion strains, locus YOR136W, strain idh2, stronger effect = lower value", "value": 0.93}, {"measurement": "normalized growth", "setting": "S. cerevisiae deletion strains, locus YOR144C, strain elg1, stronger effect = lower value", "value": "0.927 (active)"}, {"measurement": "normalized growth", "setting": "S. cerevisiae deletion strains, locus YOR184W, strain ser1, stronger effect = lower value", "value": "0.705 (active)"}, {"measurement": "normalized growth", "setting": "S. cerevisiae deletion strains, locus YOR231W, strain MKK1, stronger effect = lower value", "value": "0.745 (active)"}, {"measurement": "normalized growth", "setting": "S. cerevisiae deletion strains, locus YOR265W, strain rbl2, stronger effect = lower value", "value": "0.913 (active)"}, {"measurement": "normalized growth", "setting": "S. cerevisiae deletion strains, locus YOR270C, strain vph1, stronger effect = lower value", "value": "0.633 (active)"}, {"measurement": "normalized growth", "setting": "S. cerevisiae deletion strains, locus YOR290C, strain snf2, stronger effect = lower value", "value": "0.847 (active)"}, {"measurement": "normalized growth", "setting": "S. cerevisiae deletion strains, locus YOR316C, strain cot1, stronger effect = lower value", "value": 0.94}, {"measurement": "normalized growth", "setting": "S. cerevisiae deletion strains, locus YPL051W, strain arl3, stronger effect = lower value", "value": "0.818 (active)"}, {"measurement": "normalized growth", "setting": "S. cerevisiae deletion strains, locus YPL078C, strain atp4, stronger effect = lower value", "value": "0.796 (active)"}, {"measurement": "normalized growth", "setting": "S. cerevisiae deletion strains, locus YPL106C, strain sse1, stronger effect = lower value", "value": 0.894}, {"measurement": "normalized growth", "setting": "S. cerevisiae deletion strains, locus YPL240C, strain hsp82, stronger effect = lower value", "value": 0.949}, {"measurement": "normalized growth", "setting": "S. cerevisiae deletion strains, locus YPL241C, strain CIN2, stronger effect = lower value", "value": "0.924 (active)"}, {"measurement": "normalized growth", "setting": "S. cerevisiae deletion strains, locus YPL256C, strain CLN2, stronger effect = lower value", "value": "0.704 (active)"}, {"measurement": "normalized growth", "setting": "S. cerevisiae deletion strains, locus YPR119W, strain clb2, stronger effect = lower value", "value": "0.927 (active)"}, {"measurement": "normalized growth", "setting": "S. cerevisiae deletion strains, locus YPR141C, strain kar3, stronger effect = lower value", "value": "0.907 (active)"}, {"measurement": "normalized growth", "setting": "S. cerevisiae deletion strains, locus YPR163C, strain tif3, stronger effect = lower value", "value": 0.958}, {"measurement": "normalized growth", "setting": "S. cerevisiae deletion strains, locus YPR167C, strain met16, stronger effect = lower value", "value": "0.909 (active)"}, {"measurement": "normalized growth", "setting": "S. cerevisiae deletion strains, strain wtn01, stronger effect = lower value", "value": "0.818 (active)"}, {"measurement": "normalized growth", "setting": "S. cerevisiae strains, strain wild type, stronger effect = lower value", "value": "0.852 (active)"}]}
